In the library only some 12% were active in any assay of this set; here they are far more common.
MARV entry inh: blocks Marburg virus binding to or entry into cells. Potency, µM (doses to about 37.8 µM), without a hit: at the top dose activity change, negative = inhibition, actives largely listed as inhibitors. AID 540276. Marburg virus pseudotyped entry inhibition, cell reporter. 300,000 compounds, 1.8% hits; calls by dose curve; tested in HEK293 cells; also: potency is read from the fitted curve at half-maximal effect; % is scaled to controls: 0 for no effect and ±100 for the full control effect
Shiga toxin inh: Shiga toxin inhibition | Vero cells, Shiga toxin protein synthesis inhibition reporter | inhibition, % at 38.7 µM | 290,000 compounds, 9.2% hits | AID 2315; in the data active = inhibition mostly above about 28%, no sharp cut-off; inactive = mostly below about 43%; also: 0% is about no effect
Cycloheximide cs: counter-screen hit for Shiga toxin inhibitors, cycloheximide; max response, %; 300,000 compounds, 12% hits; cell reporter, cycloheximide protein synthesis inhibition counterscreen; in the data active = max response mostly above about 13%, no sharp cut-off; inactive = mostly below about 14%; also: read at 38.3 µM for the half of the compounds with a filed dose; 0% is about no effect
LASV entry inh: Lassa virus entry inhibition. Lassa virus pseudotype entry inhibition, cell reporter. Potency, µM (top dose mostly 37.9 µM), without a hit: at the top dose activity change, negative = inhibition, usual class: inhibitors. 300,000 compounds, 1.2% hits. AID 540256; calls by dose curve; tested in HEK293 cells; also: potency is read from the fitted curve at half-maximal effect; % is scaled to controls: 0 for no effect and ±100 for the full control effect; nearly all actives have a fitted effect of over 50% in size
* marks the source's active call; other numbers are inactive results; ? = inconclusive; nt = no result shown; [ ] = dose if it differs, or a comment.

SMILES	MARV entry inh	Shiga toxin inh	Cycloheximide cs	LASV entry inh
COCCN(Cc1nc(-c2ccc(-c3ccccc3)cc2)oc1C)C(C)C	nt	38*	31*	nt
CC(=O)CSc1ncnc2c1cnn2-c1ccccc1	?	91*	36*	-7%
O=C(NC(Cc1ccccc1)C(=O)O)/C(=C\c1ccc(Cl)cc1)NC(=O)c1ccco1 (centres undefined)	7%	-6	-3	4%
O=C(CNC(=O)c1cccs1)NCC(=O)OCc1c(F)cccc1Cl	?	-6	-3	0%
CSc1cccc(NCc2ccc([N+](=O)[O-])cc2)c1	16%[46.1 µM]	30	13	1%[46.1 µM]
COc1cc(CC(=O)OCC(=O)c2ccc(F)cc2)cc(OC)c1OC	11%	nt	nt	?
CCOC(=O)c1snc(C(=O)NC2CCCCC2)c1N	?	161*	24*	-21%
CC(=O)c1c(N2CCN(C(=O)c3ccco3)CC2)nc(=S)n(-c2ccccc2)c1C	-9%	-7	-3	14%
CC(=O)c1ccc(Nc2ccc3cc(S(=O)(=O)N4CCCC4)ccc3n2)cc1	nt	nt	nt	-7%[46.1 µM]
COc1ccc(S(=O)(=O)N2CCOCC2)cc1NC(=O)COC(=O)CC1CC2CCC1C2 (centres undefined)	13%[46.1 µM]	nt	nt	4%[46.1 µM]
O=C(Nc1ccc(OCC(F)(F)C(F)F)c(C(F)(F)F)c1)c1ccccc1O	?	52*	21*	?
CNC(=S)N/N=C(\C)c1ccc2c(c1)OCO2	nt	26	5	nt
NC(=O)c1ccc(-n2nc(C(F)(F)F)c3c2CCCC3)cc1	?	29	19*	5%
c1ccc(SCCc2ccncc2)cc1	0%	15	20*	11%
COc1cc(/C=N/N=C(N)N)ccc1OCc1ccc(Cl)cc1	18µM*	76	40*	?
CN1CCN(C(CNC(=O)Nc2ccc(Cl)cc2)c2ccc(F)cc2)CC1 (centres undefined)	nt	8	15	nt
CC(=O)Nc1ccc(N(C(=O)Cc2c[nH]c3ccccc23)C(C(=O)NC2CCCCC2)c2ccco2)cc1 (centres undefined)	-16%	-22	1	5.8µM*
O=c1[nH]cnc2nc(-c3ccccc3)c(-c3ccccc3)nc12	5%	-9	-1	11%
Cc1nnc(NC(=O)c2cccc(NC(=O)C(C)C)c2)s1	-1%	49	10	10%
CCN(CC)C(=O)Nc1ccc(C(=O)OC)cc1	1%[46.1 µM]	13	16*	30%
O=C(Nc1nccs1)c1ncc(Cl)c(Cl)c1Cl	-16%[46.1 µM]	66*	42*	-15%[46.1 µM]
Cc1cc(C)c(NC(=O)c2cc(=O)c3ccccc3o2)c(C)c1	7%	-6	-2	-19%
COc1cc(SC)ccc1C(=O)NC1CCCCC1	14%	51	36*	28%
Cc1ccc(NC(=O)c2cc(C)nn2-c2ccccc2)cc1	?	-12	-1	8%[46.1 µM]
Cc1csc(NC(=O)c2cc([N+](=O)[O-])cc([N+](=O)[O-])c2)n1	1%	11	1	-5%
SMILES	MARV entry inh	Shiga toxin inh	Cycloheximide cs	LASV entry inh
COc1cc(OC)c(NC(=O)Nc2c(C)n(C)n(-c3ccccc3)c2=O)cc1Cl	-14%[46.1 µM]	nt	nt	-7%[46.1 µM]
CC(=O)C(=Nc1ccccc1Cl)NNc1ccc(Cl)cc1	-29%	1	0	?
COc1ccc(NC(=O)Cn2c(NCC(C)O)nc3ccccc32)cc1Cl (centres undefined)	nt	-2	-1	nt
O=C(CSc1nncc2ccccc12)Nc1cccc(O)c1	-1%[46.1 µM]	-9	13	3%
CCc1nc2ccccc2n1Cc1ccc(F)cc1	-3%[46.1 µM]	-11	4	-19%[46.1 µM]
COc1ccc2c(c1)CC/C(=C\C=C\c1ccccc1OC)C2=O	-26%	89*	38*	?
O=C(/C=C/c1ccco1)N1CCN(c2ccc(F)cc2)CC1	4%[46.1 µM]	48	14	-3%[46.1 µM]
Cc1noc(C)c1COc1ccc(C(=O)Nc2ccccc2)cc1	?	23	9	2%[46.1 µM]
CCOc1ccc(NC(=O)c2csc3c2CCCC3)cc1	8%	32	36*	-1%
C/C(=N\NC(=O)c1ccccc1O)C1C(=O)c2ccccc2C1=O	-9%	36	29*	-4%
Cc1cc(C(=O)COC(=O)c2cccnc2Cl)c(C)n1CC1CCCO1 (centres undefined)	nt	-11	-3	nt
CCN(CC)C(=O)c1cc2c(=O)n3cccc(C)c3nc2s1	?	42	27*	16%
O=C1NCCN/C1=C\C(=O)c1ccc(Cl)cc1	?	67*	55*	?
S=C(NCc1ccc(Cl)cc1)Nc1ccc(Cl)cc1Cl	?	-7	1	-26%
Cc1cc(Cl)ccc1OCCCC(=O)NCCN1C(=O)S/C(=C\c2cccnc2)C1=O	?	40	31*	3%
S=C(Nc1ccc(Br)cc1)NC1CCCCC1	0%	67*	51*	-23%
COc1ccc(NC(=O)Nc2ccc(F)c(Cl)c2)cc1	nt	91*	65*	nt
C#CC(N)CCC(=O)O (centres undefined)	?	nt	nt	-3%
Cc1cc(C)n(C(=O)CNc2ccc(C)c(C)c2)n1	-11%	29	32*	14%
CCN(CC)c1ccc(C(=O)Nc2ccccc2)cc1[N+](=O)[O-]	?	67*	37*	-24%
Cc1ccc(C2C3C(=O)N(c4ccccc4)C(=O)C3N3CCCN23)cc1 (centres undefined)	nt	-9	28*	nt
COc1ccc2ncn(-c3cc(OC(C)c4ccccc4C(F)(F)F)c(C(N)=O)s3)c2c1 (centres undefined)	nt	nt	nt	0.22µM*
O=C1COc2ccc(-c3csc(NCC4CCCO4)n3)cc2N1 (centres undefined)	-11%[46.1 µM]	-7	-2	?
CC(C)(C)n1cnc2cc(NC(=O)c3cccs3)ccc21	?	104*	34*	?
C/C(=N\O)c1ccc2c(c1)CC(C)O2 (centres undefined)	25%[46.1 µM]	19	13*	-5%[46.1 µM]
SMILES	MARV entry inh	Shiga toxin inh	Cycloheximide cs	LASV entry inh
N=C1SCC(=O)N1/N=C/c1ccccc1	-1%[46.1 µM]	53*	24*	nt
CS(=O)(=O)c1ccccc1C(=O)Nc1ccc(-c2nc3ccccc3o2)cc1	nt	65*	31*	nt
O=C(Nc1nccs1)c1cc([N+](=O)[O-])ccc1Cl	nt	-4	3	nt
CCCOC1CCCN(C(=O)c2ccc(OC3CCN(C(=O)COC)CC3)cc2)C1 (centres undefined)	30%	43	8	?
COc1ccc(CN2CCN(C(=O)C3CCC(CNS(=O)(=O)c4ccccc4)CC3)CC2)c(OC)c1OC (centres undefined)	?	14	-2	-7%[46.1 µM]
Cn1c(COc2ccccc2)nc2ccccc21	?	67*	32*	8%[46.1 µM]
CNC(=S)N1CCC(c2nc3ccccc3s2)CC1	nt	46	28*	nt
Cc1cc(C)n2nc(Nc3ccccc3)cc2n1	3%	88*	28*	3%
Cc1oncc1-c1csc(-c2ccccc2)n1	nt	64*	51*	nt
Cc1ccc(C)c(C(=O)CCC(=O)NCc2ccc(Cl)cc2)c1	-1%[46.1 µM]	-2	7	5%[46.1 µM]
CCC1CN(C(=O)N2CCC(C(=O)N3CCN(c4ccccc4)CC3)CC2)c2ccccc2O1 (centres undefined)	nt	nt	nt	-29%[46.1 µM]

From PubChem
